Reference: PubChem BioAssay (NCI)
The panel holds about 83,000 compounds, 20% with a hit somewhere; the sample as a whole holds those more often.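 For each line, cells grew in 96-well plates with the test compound present at a single concentration for 48 hours.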 Calls of active or inactive are those of the source. The calls were made as follows: active = growth percent below 10; inactive = the rest.

These molecules were tested on MDA-MB-468 breast (assay: NCI-60 one-dose screen, 48 h (100 = growth as untreated, 0 = no growth, -100 = all killed)). Settings: 10 µM unless noted.

Structure (SMILES) | growth
CCCCCCCCCCCCCCCCCCOc1ccc(CC(=O)OCC[N+]2(C)CCCCC2)cc1 | 92.2% (inactive)
O=[N+]([O-])c1ccc(NS(=O)(=O)c2cc(Cl)ccc2Cl)c2ccccc12 | 23.6% (inactive)
CCOC(=O)CSSCC(=O)OCC | 117% (inactive)
O=C(N/N=C\c1cc(Cl)ccc1O)c1ccncc1 | 36.9% (inactive)
